activity, negative = inhibition and AC50 data for 87 molecules are collected here from PubChem BioAssay AID1851 (National Center for Advancing Translational Sciences (NCATS), 2009).

“And” between values parts separate entries of the source, which are not always exact repeats. Equal values may be shown once. The campaign covered roughly 16,000 compounds. About 5,700 (36%) were called active. Roughly 24% stayed inconclusive and do not appear here. Calls follow the shape of the dose curve; as a rule, active = well fitted curve in the direction sought with a large enough effect; inconclusive = small, poorly fitted or top-dose-only effect, or effect the other way; inactive = no such curve, though single readings can be large or run the other way. The list shows a part of the results. Where a structure was tested more than once in an assay, its records may differ in their call.
% is scaled to controls: 0 for no effect and ±100 for the full control effect.

The target of this assay is Cytochrome P450 1A2 (Homo sapiens) (UniProt P05177). The assay is described as follows: Cytochrome panel assay with activity outcomes. To be noted: recombinant CYP, pro-luciferin dealkylation, luminescence, p450-cyp1a2; series mostly up to 57.1 µM.
Cytochrome P450 1A2 (Homo sapiens), sequence (P05177 whole entry, looked up): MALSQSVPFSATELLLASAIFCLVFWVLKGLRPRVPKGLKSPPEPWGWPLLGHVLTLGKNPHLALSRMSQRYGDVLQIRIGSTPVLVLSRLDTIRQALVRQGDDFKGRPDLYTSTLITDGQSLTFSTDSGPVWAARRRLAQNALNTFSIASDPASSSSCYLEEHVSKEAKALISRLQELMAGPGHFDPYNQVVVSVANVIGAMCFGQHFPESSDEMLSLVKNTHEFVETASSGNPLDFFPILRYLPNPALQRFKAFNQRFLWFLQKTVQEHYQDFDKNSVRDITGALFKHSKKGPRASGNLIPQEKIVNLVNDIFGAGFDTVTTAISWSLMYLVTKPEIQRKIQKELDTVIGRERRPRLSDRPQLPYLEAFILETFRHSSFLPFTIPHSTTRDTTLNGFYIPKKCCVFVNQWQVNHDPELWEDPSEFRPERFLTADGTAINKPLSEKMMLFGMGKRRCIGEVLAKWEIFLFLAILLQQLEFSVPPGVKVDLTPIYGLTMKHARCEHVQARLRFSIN
`CC[N+](C)(CC)CCN1C(=O)c2ccccc2S1(=O)=O`: the activity, negative = inhibition is -12.1% [at 11.4 µM] (inactive).
The AC50 is the concentration giving half of the maximal activity seen. For the molecule `N[C@@H](Cc1cnc[nH]1)C(=O)O`, the AC50 result was “inactive”.
Regarding `Cc1ccccc1-c1cncnc1NCc1cccs1`, the AC50 was 3160 nM (active).
The same measure, in the same setting: for `Cc1nc2cnc(N3CCNCC3)nc2n(Cc2ccc(F)cc2)c1=O` the value was 12600 nM (active).
Regarding `CC(=O)c1[nH]c(C)c(C(C)=O)c1C`, the AC50 is 708 nM (active).
The same measure, in the same setting: the result for `CCC1Oc2ccccc2N(CC(=O)NCCCN2CCCCC2C)C1=O` (configuration not stated) reads “inactive”; that for `Cc1cc(NC(=O)Nc2ccc3c(ccn3C)c2)sn1`, 5010 nM (active).
Same read-out and setting: for `S=C(Nc1ccc2c(c1)Cc1ccccc1-2)Nc1ccc2c(c1)Cc1ccccc1-2` the value was 200 nM (active).
`COc1ccccc1N1CCN(CCCCN2C(=O)c3ccccc3C2=O)CC1`: the AC50 entry is “inactive”.
As to `C=CCCC(=O)Nc1nc(C)c(-c2csc(Nc3ccc(Cl)cc3)n2)s1`, the AC50 is 5010 nM (active).
On to `c1ccc(C(CCN2CC3CCC(CC3)C2)c2ccccc2)cc1`, for which the activity, negative = inhibition is 9.33% [at 11.4 µM] (inactive).
Take `C[C@@]12CC(=O)[C@@H]3[C@@H](CCC4=CC(=O)CC[C@]43C)[C@@H]1CC=C2CC(=O)O`: the activity, negative = inhibition was -17% [at 11.4 µM] (inactive).
Consider `Cc1cnc(CNc2ncnc3ccc(-c4ccccc4C(F)(F)F)cc23)cn1`, for which the AC50 is 12600 nM (active).
On the same count and under the same terms, the result for `O=C(Cc1ccc(Br)cc1)OCC(=O)c1ccc2c(c1)OCCO2` reads 12600 nM (active).
Take `Nc1ccc(C(=O)C[C@H](N)C(=O)O)cc1O`: the activity, negative = inhibition is -4.16% [at 11.4 µM] (inactive).
As to `C[C@@H]1C[C@H](C)CN(S(=O)(=O)c2cc(Cl)c(Oc3ccc([N+](=O)[O-])cc3Cl)c(Cl)c2)C1`, the activity, negative = inhibition is -15.8% [at 11.4 µM] (inactive).
Take `CS(=O)(=O)Nc1c(O)ccc2c1CCC[C@H]2C1=NCCN1`: the AC50 entry was “inactive”.
On the same count and under the same terms, the result for `CN1CC(c2ccccn2)C2(SC(=S)N(Cc3ccccc3)C2=O)C12C(=O)Nc1ccccc12` (configuration not stated) reads 17800 nM (active).
Turning to `COc1ccc(CNCCC(c2ccc(OC(C)C)cc2)C(C)C)cc1OC` (configuration not stated), the AC50 result was “inactive”.
Turning to `N#Cc1cc(-c2ccccc2)cnc1Sc1ccc(Cl)cc1`, the AC50 was 1780 nM (active).
On the same count and under the same terms, the result for `O=C1C(CCS(=O)c2ccccc2)C(=O)N(c2ccccc2)N1c1ccccc1` (configuration not stated) reads “inactive”; that for `COc1cccc(-c2nc(Nc3ccncc3)c3ccccc3n2)c1`, 794 nM (active).
The same measure, in the same setting: the result for `c1ccc(CNc2nc(-c3ccc4c(c3)OCO4)nc3ccccc23)cc1` reads 501 nM (active); that for `O=C(CSc1nc2ccccc2[nH]1)Nc1c(F)cccc1F`, 8910 nM (active).
As for `C[C@]1(OC(=O)/C=C\c2ccccc2)C[C@@H](O)[C@@]2(O)C=CO[C@@H](O[C@H]3O[C@@H](CO)[C@@H](O)[C@@H](O)[C@@H]3O)[C@H]21`, the activity, negative = inhibition is -7.84% [at 25.6 µM] (inactive).
`S=C(NCc1ccco1)N1CCN(Cc2ccco2)CC1`: the AC50 result is “inactive”.
In the case of `O=S(=O)(c1ccc(Br)cc1)N1CCN(S(=O)(=O)c2ccc(Br)cc2)CC1`, the activity, negative = inhibition was -11.2% [at 11.4 µM] (inactive).
Regarding `CCCCn1nnnc1SCC(=O)c1cc(Cl)ccc1OC`, the AC50 was 4470 nM (active).
With `COc1ccc(N(C)C(=O)c2ccc3nc(-c4ccccc4)c(-c4ccccc4)nc3c2)cc1`, the AC50 result is “inactive”.
For the molecule `COc1ccccc1-c1nnc(NC(C)=O)s1`, the AC50 was 1260 nM (active).
Same read-out and setting: for `Cc1cc(O)c(C(C)C)cc1N=Cc1ccccc1O` the value was 1580 nM (active).
Still for that read-out and setting: the result for `OC[C@H]1NC[C@@H](O)[C@@H](O)[C@H]1O` reads “inactive”.
As for `Cc1cnc(CNc2ncnc3ccc(-c4ccccc4CN(C)C)cc23)cn1`, the AC50 entry is “inactive”.
Same read-out and setting: the result for `COc1ccc(-c2nnn(Cc3nc(N)nc(N4CCOCC4)n3)n2)cc1OC` reads “inactive”.
The same measure, in the same setting: for `CCCNC(=O)N1CCC(C(=O)c2ccc(F)cc2)CC1` the value was “inactive”; for `CN(C)c1ncc2nc(-c3cccc(C#N)c3)c(=O)n(CCC#N)c2n1`, “inactive”.
Take `CCN1C(=O)[C@H]2[C@H]3[C@H](O)[C@H](O)C/C(=N/O[C@@H](C)c4cn([C@H](CO)Cc5ccccc5)nn4)[C@@H]3CC[C@@H]2C1=O`: the activity, negative = inhibition is -6.67% [at 11.4 µM] (inactive) and -6.23% [at 11.4 µM] (inactive).
As for `Oc1ccccc1C(Sc1nc2ccccc2s1)Sc1nc2ccccc2s1`, the AC50 was 1260 nM (active).
`CC(C)[C@]1(Cl)CC[C@@H]2[C@]3(C)CCC[C@@](C)(C(=O)O)[C@H]3C[C@H](Cl)[C@@]2(Cl)[C@H]1Cl`: the activity, negative = inhibition is -13% [at 11.4 µM] (inactive).
As for `C[C@H](N=C(NC#N)Nc1ccncc1)C(C)(C)C`, the AC50 result is “inactive and 15.8 µM (active)”.
On the same count and under the same terms, for `CC(C)CN1CCC2(CC1)CCN(C(=O)c1csnn1)CC2` the value was “inactive”.
On to `Brc1ccccc1OCCOCCOc1cccc2cccnc12`, for which the AC50 was 2240 nM (active).
The same measure, in the same setting: the result for `C=CCc1cccc2cc(C(=O)N(CC)CC)c(=O)oc12` reads 1410 nM (active).
Same read-out and setting: for `O=C(c1ccco1)N1CCC2(CCCN(Cc3ccccc3)C2)CC1` the value was “inactive”.
Same read-out and setting: for `O=C(/C=C/c1ccc2ccccc2c1)c1ccoc1` the value was 2240 nM (active); for `CN(Cc1ccco1)c1cc(-c2ccc3c(c2)OCO3)ncn1`, 501 nM (active).
For `O=C(N/N=C/C1C(c2ccccc2)C1(Cl)Cl)c1cccc(Br)c1` (configuration not stated), the AC50 is 2000 nM (active).
On to `Cn1c(=O)c2[nH]c(CSCc3ccccc3)nc2n(C)c1=O`, for which the activity, negative = inhibition is -15.4% [at 2.29 µM] (inactive).
On to `CC1(C)Cc2c(ccc3ccccc23)C(=O)N1`, for which the AC50 is 3550 nM (active).
Take `COc1ccc(-c2cc(C(F)(F)F)nc(N3CCN(C)CC3)n2)cc1OC`: the AC50 is 2820 nM (active).
Same read-out and setting: the result for `CCc1nc2cc(CC(=O)O)ccc2o1` reads “inactive”; that for `COc1ccccc1-c1cncnc1N(C)Cc1ccco1`, 15800 nM (active).
Regarding `CCOC(=O)N/N=C1/C[C@@H](O)[C@@H](O)[C@@H]2[C@@H]3C(=O)N(c4cccc(Oc5ccccc5)c4)C(=O)[C@H]3CC[C@H]12`, the activity, negative = inhibition is -3.4% [at 11.4 µM] (inactive).
With `COCCCN1C(=O)C(=O)/C(=C(/O)c2ccc(OC(C)C)c(C)c2)C1c1ccncc1` (configuration not stated), the activity, negative = inhibition was 15.5% [at 11.4 µM] (inactive).
As for `Cc1ccc(OCC(=O)Nc2ccc(Cl)cc2)c(-n2nc3ccccc3n2)c1`, the AC50 was 3550 nM (active).
In the case of `Cc1ccc(C)c(C(=N)c2ccccc2Cc2ccccc2)c1`, the activity, negative = inhibition is -6.82% [at 2.29 µM] (inactive).
As for `Cc1ccc(S(=O)(=O)N[C@H]2COC(=O)C/C=C\[C@@H](C)[C@H](NS(=O)(=O)c3ccc(C)cc3)COC(=O)[C@H](C)NC(=O)C/C=C\[C@H]2C)cc1`, the activity, negative = inhibition is -1.96% [at 11.4 µM] (inactive).
Take `O=c1[nH]c2cc(Br)cnc2nc1/C=C(\O)c1ccc(F)cc1`: the AC50 was 398 nM (active).
Regarding `Cc1cccc(CNc2ccnc(-c3ccccc3C(F)(F)F)n2)c1`, the AC50 is 6310 nM (active).
The same measure, in the same setting: for `O=C(Cn1ccnc1[N+](=O)[O-])NCCO` the value was “inactive”.
Still for that read-out and setting: for `C[C@@H]1CCC[C@H](C)N1` the value was “inactive”; for `CCOCC(=O)Nc1cc(-c2cn3cccnc3n2)ccc1C`, 50.1 nM (active); for `O=C1NC(c2ccccc2)=NC1(NS(=O)(=O)c1ccccc1)C(F)(F)F` (configuration not stated), “inactive”.
The same measure, in the same setting: for `COCCn1c(=O)c(-c2cccs2)nc2cnc(Oc3ccc(OC)cc3)nc21` the value was 2510 nM (active); for `COc1cc([C@H](O)C(=O)O)ccc1O`, “inactive”.
With `CC1CCN(C(NC(=O)c2ccco2)C(=O)c2ccccc2)CC1` (configuration not stated), the AC50 was 14100 nM (active).
The same measure, in the same setting: for `CCOC(=O)Cn1nnc2c(sc3nc4c(c(-c5ccc(Cl)cc5)c32)CCC4)c1=O` the value was 3160 nM (active).
Take `Clc1ccccc1-c1ccc2ncnc(NCc3cccnc3)c2c1`: the AC50 is 158 nM (active).
On the same count and under the same terms, for `COc1cccc(-c2noc(-c3cccnc3)n2)c1` the value was 2820 nM (active); for `COC(=O)N1CCC2(CC1)CN(C(=O)Nc1cccc(C#N)c1)C2`, “inactive”.
As for `Br/C(=N\Nc1nn[nH]n1)c1ccncc1`, the activity, negative = inhibition is -5.24% [at 11.4 µM] (inactive).
With `C/C(CCN1CCCCc2nc(C)c(C)cc21)=N\O[C@@H](C)CN1CCCc2nc(C)c(C)cc21`, the activity, negative = inhibition was -40.3% [at 11.4 µM] (inactive).
For the molecule `COc1ccc(-n2c(C)nn(C)c2=O)cc1`, the AC50 result was “inactive”.
Still for that read-out and setting: the result for `CCCOc1ccccc1-c1nc2n[nH]nc2c(=O)[nH]1` reads 3980 nM (active); that for `N#Cc1ccc(C2=NC(C(F)(F)F)(C(F)(F)F)c3c(n(Cc4ccco4)c(=O)[nH]c3=O)N2)cc1`, “inactive”; that for `CN(C)/C=C/C(=O)c1ccc(F)cc1`, 11200 nM (active).
With `CC(C)(N=NC(C)(C)C1=NCCN1)C1=NCCN1`, the activity, negative = inhibition was -3.55% [at 11.4 µM] (inactive).
Take `O=C(COc1ccccc1Cl)Nc1cc(Cl)ccc1Oc1ccccc1`: the concentration at half-maximal activity (AC50) was 2510 nM (active).
The same measure, in the same setting: the result for `O=C(Nc1ccccc1)c1ccccc1CC[N+](=O)[O-]` reads 15800 nM (active).
On the same count and under the same terms, the result for `CSc1ccc(NC(=O)NCCCN2CCN(c3ccccc3F)CC2)cc1` reads 2510 nM (active).
With `Nc1ccc(C(=O)NCC(=O)O)cc1`, the activity, negative = inhibition is -6.23% [at 25.6 µM] (inactive).
As to `Cc1ccccc1OCC(O)Cn1c2ccccc2c2ccccc21` (configuration not stated), the AC50 was 1780 nM (active).
Still for that read-out and setting: for `O=C(CN1CCCC1)N/N=C/c1ccc(-c2cccc(Cl)c2)o1` the value was 8910 nM (active); for `COc1ccccc1CNc1ccnc(-c2c(C)noc2C)n1`, 398 nM (active).
As for `CC(C)(C)C(=O)[C@H]([C@@H](c1ccccc1)N1CCOCC1)N1CCOCC1`, the activity, negative = inhibition is -6.91% [at 11.4 µM] (inactive).
Take `O=C(Nc1ccccc1)OCc1cc(-c2ccc(Cl)cc2)on1`: the AC50 is 562 nM (active).
The same measure, in the same setting: the result for `CCC(=O)NC(NC(=O)CC)C(Cl)Cl` reads “inactive”.
